Screening results as filed in PubChem.
Only some compounds are listed: those with a hit (about 0.9% of all), similar ones and a draw of the others.
PriA SSB inh: blocks PriA binding to SSB C-terminal tail; 0.6% of 430,000 active; AlphaScreen SSBct-PriA binding, biotinylated peptide; inhibition, % at 33 µM; AID 1272365; in the data active = inhibition mostly above about 37%, no sharp cut-off; inactive = mostly below about 20%
Yp Topo-I inh: blocks Yersinia pestis topoisomerase I activity | Y. pestis Topo-I cleavage product accumulation, plate reader | activity, % at 10 µM | 0.064% of 360,000 active | AID 504884; in the data active = activity above about 50%, passing the limit was not always enough
SARS 3CLpro inh: SARS-CoV 3CLpro protease inhibition; inhibition, % at 6 µM; 0.14% of 290,000 active; recombinant SARS-CoV 3CLpro, quenched FRET peptide cleavage; P0C6X7; in the data active = inhibition above about 12%
MazF activator: activators of E. coli MazEF toxin-antitoxin RNase | FAM/BHQ RNA-DNA oligo cleavage fluorescence, 5 h | 0.32% of 350,000 active | activation, % at 20 µM; in the data active = activation above about 50%
Target sequence (P0AE70 whole entry, looked up): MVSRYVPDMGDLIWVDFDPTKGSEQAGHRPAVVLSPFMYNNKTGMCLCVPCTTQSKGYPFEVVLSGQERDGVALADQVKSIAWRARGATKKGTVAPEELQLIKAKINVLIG
Hits are given with their value; 0 = inactive; ? = inconclusive; - = no result given; + = active, no number; ! = not active in a repeat.

SMILES | PriA SSB inh | Yp Topo-I inh | SARS 3CLpro inh | MazF activator
O=C(Nc1ccccc1F)c1cc(C2CCN(C(=O)c3ccno3)CC2)[nH]n1 | 0 | - | - | -
CCOc1ccccc1C(=O)NN=Cc1cccc2cccnc12 | 0 | - | - | -
COc1ccc(C)cc1NC(=O)C(=O)NCC(c1ccc2c(c1)CCN2C)N(C)C (configuration not stated) | 53.0 | - | - | -
CC(C)=CCc1c(O)ccc2c1OC(c1ccc(O)c(O)c1)CC2=O (configuration not stated) | 0 | 0 | 0 | 86
NC(=O)C1(N2CCCCC2)CCN(S(=O)(=O)c2[nH]ncc2C(=O)O)CC1 | 0 | - | - | -
COc1ccc(/C=C2/CCCC(C(=O)C(F)(F)F)=C2O)cc1OC | 0 | 0 | 0 | 211
Cc1cc(C)c(S(=O)(=O)NCCn2nc(-n3cccn3)ccc2=O)cc1C | 0 | - | - | -
Nc1nc(-c2ccccn2)cs1 | 94 | - | - | -
c1ccc(C(c2c[nH]c3ccccc23)c2c[nH]c3ccccc23)nc1 | 0 | 0 | 0 | 0
CCCCOc1ccc(C(=O)Nc2ccc3c(c2)N(CCOC)CCC3)cc1 | 0 | - | - | -
Cc1cc(Cl)ccc1OC(C)C(=O)Nc1ccccc1N1CCOCC1 (configuration not stated) | 0 | 63 | 0 | 0
COC(=O)CSc1cccc2cccnc12 | 0 | - | - | -
O=C1NC(Cc2ccccc2)c2nc3cc(F)ccc3c(=O)n2-c2cc3ccccc3cc21 (configuration not stated) | - | ? | - | 0
Nn1c(SCc2ccccc2)nnc1-c1ccccn1 | 44.8 | 0 | 0 | 0
COc1ccc(Nc2nc(Nc3ccc(Cl)cc3)nc(N3CCOCC3)n2)cc1 | 0 | - | - | -
COC(=O)C1=C(C)NC(=S)NC1c1ccc(-c2cccc(Cl)c2)o1 (configuration not stated) | 0 | 0 | 0 | 0
Cc1ccc(S(=O)(=O)c2c(NS(=O)(=O)c3ccccc3)n(CCc3ccccc3)c3nc4ccccc4nc23)cc1 | 67 | - | - | -
O=C(Nc1nc(-c2ccccc2)cs1)c1cc(Cl)ccc1[N+](=O)[O-] | 0 | - | - | -
ClC1(Cl)CC1CSc1cccc2cccnc12 (configuration not stated) | 128 | - | - | -
O=C(CCc1ccc(C(F)(F)F)cc1)NC[C@]1(O)CCc2ccccc21 | 0 | - | - | -
Nc1nc(Nc2cccc(F)c2)nc(NCc2ccco2)c1[N+](=O)[O-] | 0 | 0 | 0 | 66
O=C(c1nc2ccccc2s1)N1CCN(c2cc(C(F)(F)F)ncn2)CC1 | 0 | - | - | -
COc1cccc(NC(=O)COC(=O)Cc2ccccc2[N+](=O)[O-])c1 | 0 | 0 | 0 | 0
CC(=NNc1nc2ccc(Cl)cc2o1)c1ccccc1 | 0 | - | - | -
O=C(NCCCn1ccnc1)C(=O)NCC1OCCN1S(=O)(=O)c1ccc2c(c1)OCCO2 (configuration not stated) | 23! | 0 | 0 | 0
SMILES | PriA SSB inh | Yp Topo-I inh | SARS 3CLpro inh | MazF activator
O=C(Nc1nnc(C2CCCO2)o1)C(c1ccccc1)c1ccccc1 (configuration not stated) | 84 | - | - | -
O=C(N/N=C/c1cccc2cccnc12)c1ccncc1 | + | - | - | -
CCOc1cccc2sc(N(CCCN(C)C)C(=O)c3ccc(S(=O)(=O)N(C)Cc4ccccc4)cc3)nc12 | 38.0! | 0 | 0 | 0
CCC(=O)Nc1cc(C)nn1-c1nc(C)c(CC)c(=O)[nH]1 | 0 | - | - | -
COc1ccc(S(=O)(=O)Nc2ccc3c(c2)C(=O)N(C)c2cc(C)ccc2O3)cc1Cl | 0 | - | - | -
Cn1cccc1C(CNC(=O)C(=O)Nc1ccc2c(c1)OCO2)N1CCc2ccccc2C1 (configuration not stated) | 0 | - | - | -
N#C/C(=C/C1=C(N2CCOCC2)C(=C/c2cccc([N+](=O)[O-])c2)/CC1)C(=O)Nc1ccccc1F | 0 | 0 | - | 636
CCOC(=O)/C(=C\C=C1/Sc2cc(OCC)c(OCC)cc2N1CC)C(C)=O | 0 | 0 | 0 | 272.0
CC(Oc1ccc(Cl)cc1)C(=O)Nc1ccccc1N1CCOCC1 (configuration not stated) | 0 | 0 | - | 0
O=C1C=C(c2c(O)ccc3ccccc23)c2ccccc2C1=O | 0 | 0 | - | 79.9
N#CC(C#N)=C(/C=C/c1cccs1)C1CC1 | 42 | - | - | -
Cc1ccc2cc3c(nc2c1)N(N)CC3 | 0 | - | - | -
COc1ccccc1-c1nc(C#N)c(N2CCN(Cc3ccccc3)CC2)o1 | 40.8 | 0 | 0 | 0
Cc1cccc2sc(NCc3ccccc3)nc12 | 0 | - | - | -
CC(C)NC(=O)c1ccccc1NC(=O)C1COc2ccccc2O1 (configuration not stated) | 0 | 0 | 0 | 0
CCCc1c(-c2ccc(O)cc2)nn(-c2ccc(O)cc2)c1-c1ccc(O)cc1 | 0 | 0 | - | 51.4
CCCCn1c(O)c(/C=C2\C=Nc3ccccc32)c(=O)[nH]c1=O | - | 0 | 0 | 255
O=C(Nc1cccc(-c2nc3ccccc3o2)c1)c1nc2ccccc2s1 | 0 | - | - | -
O=C(O)C1CCN(c2cc(-n3ccnc3)ncn2)CC1 | 0 | - | - | -
OCCCNC(=S)Nc1ccc2nc(-c3ccccn3)c(-c3ccccn3)nc2c1 | 71.6 | 0 | 0 | 0
CC1CCC(=NNc2ccc(C(F)(F)F)cc2[N+](=O)[O-])CC1 (configuration not stated) | 73 | 0 | 0 | 0
c1ccc(N2CCN(c3nc(NCc4ccco4)c4ccccc4n3)CC2)cc1 | 40 | 0 | 0 | 0
O=C(COc1ccnc2c1CCCC2)NC(c1ccccc1)c1ccccc1 | 0 | - | - | -
CC(NC(=O)c1cccs1)C(=O)Nc1nc(-c2ccccn2)cs1 (configuration not stated) | 103 | - | - | -
Cc1cc(NC(=O)Cc2ccc(F)cc2)n(-c2nc(-c3cccs3)cs2)n1 | 0 | - | - | -
SMILES | PriA SSB inh | Yp Topo-I inh | SARS 3CLpro inh | MazF activator
NC(=O)c1ccnc2c(O)cccc12 | 41 | 0 | - | 0
NNc1nc(N)nc(-c2ccccn2)n1 | 152 | - | - | -
CC1(C)CC(=O)C2=C(C1)OC(N)=C(C#N)C2c1ccccc1 (configuration not stated) | 0 | 0 | 0 | 0
CCC(=C(c1ccc(OC)cc1)c1ccc(OC)cc1)c1cn(CC(O)CN2CCN(C)CC2)c2ccccc12 (configuration not stated) | 55 | 0 | 0 | 0
O=C(N/N=C/c1cccc2cccnc12)c1ccccc1 | + | - | - | -
COCCN1CCCc2ccc(NS(=O)(=O)c3cc(Cl)ccc3C)cc21 | 57.0 | - | - | -
Oc1ccccc1-c1nc(NCc2ccco2)c2ccccc2n1 | 0 | 0 | 0 | 120
CSc1ncccc1C(=O)NCC1CCN(C(=O)c2ccoc2)CC1 | 0 | - | - | -
CC1CCC2C(=O)N(c3ccc(NC4CCN(Cc5ccccc5)CC4)c([N+](=O)[O-])c3)C(=O)C2C1 (configuration not stated) | 43.5 | 0 | 0 | 0
Cc1ccc(C(=O)N/C(=C\c2ccco2)C(=O)NCCCn2ccnc2)cc1C | 86 | 0 | 0 | 0
Cc1ccc(NC(=O)c2ccccc2NC(=O)C2COc3ccccc3O2)c(C(=O)c2ccccc2)c1 (configuration not stated) | 61.0 | - | - | -
Cc1cc(NC(=O)c2cc(Cl)sc2Cl)on1 | 0 | - | - | -
COC(=O)C(N)c1cccc(Cl)c1 (configuration not stated) | 0 | - | - | -
Cc1ccc(C(=O)Nc2nc(-c3ccccn3)cs2)o1 | 0 | 0 | 0 | 0
CC(C)Nc1nc(NC(C)C)nc(N(C)N)n1 | 65.3 | 0 | 0 | 0
O=C(N/N=C/c1cccc2cccnc12)c1ccccc1Br | + | - | - | -
CCN1CCN(CC(=O)N2N=C(c3cccs3)C[C@H]2c2ccc(C)cc2)C(=O)C1=O | 0 | - | - | -
CS(=O)(=O)N1CCC(C(=O)N(Cc2ccco2)C2CCOCC2)CC1 | 0 | - | - | -
O=c1nc(N/N=C/c2ccccn2)cn[nH]1 | - | 0 | 0 | 0
NC(=NN=Cc1ccc(Br)cc1)NN=Cc1ccc(Br)cc1 | 0 | - | - | -
COc1ccc(C2C(C(=O)c3cccs3)=C(O)C(=O)N2c2nncs2)cc1 (configuration not stated) | 0 | 0 | 0 | 0
O=C(COc1ccccc1F)NC[C@H]1CCCN(c2nccs2)C1 | 0 | - | - | -
